T1: UNK ZnF1-3 (human, UniProt Q9C0B0 31-174)
T1 sequence: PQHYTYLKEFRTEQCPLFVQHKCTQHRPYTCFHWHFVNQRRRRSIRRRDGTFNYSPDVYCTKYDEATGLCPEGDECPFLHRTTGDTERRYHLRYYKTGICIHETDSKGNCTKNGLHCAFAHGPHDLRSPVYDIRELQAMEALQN

B1: chr7:141450121:141450122:+_ENSG00000106028_ENST00000265304|hu_mus|hu_hu_hu_mus_True|68_68 (ssRNA)
RNA: GGGAGUUCUACAGUCCGACGAUCUCAUCCGUUCUAUGCCUUUUCUUUUGUCUGGUCACUCAGAAAUAUAAUAUUAUCAGCUAUGAUUGUUGUUGCUUGCCGCCUCACAUUGUUUUUAUCCAUGUACUCGCCAUAGUCCACUUUCAACAGAGGAUUGAGCAUCA
B2: chr11:80063784:80063785:+_ENSMUSG00000017686_ENSMUST00000092857|mus_mus|FALSE|FALSE (ssRNA)
RNA: GGGAGUUCUACAGUCCGACGAUCCAUUAGGUUUCUUCCAAGGAGAGACUGAAGAACUCCAGUUUUCCCACAGCCUUUCACUCCAAUUACAUUACACCUGAACACAUUUCUCUGAGUCUGUUUUUUCUGCAGGUCAAUCUUUUUCAACAGAGGAUUGAGCAUCA
B3: chr9:95013113:95013114:-_ENSG00000196305_ENST00000443024|hu_hu|hu_hu_hu_mus_False|58_58 (ssRNA)
RNA: GGGAGUUCUACAGUCCGACGAUCCUCAGUCAGAAAGGGCGUGUAAGGGGCCAUCAGUCUGCACAGAGAAAGCAGGACACUAAACAAUGUCUCCAGAGCCAUGACACAGUCUUCCACCCCACUCUCACCCUUUAACCUCCUCCUCAACAGAGGAUUGAGCAUCA
B4: 76184225_76186117_1027_CDS_ENSG00000119685_ENST00000298832|human|control|control (ssRNA)
RNA: GGGAGUUCUACAGUCCGACGAUCCCAUUUGUUUCCAUAAUCCUCCACUUCUGGAUCGUCACAACUGACGUAAUCUCCACUUUUCUUGUUGACACUGUAGUUUGUCAGAUGCAUGAACUGGUUCCGAAUGUUCUUGGCUCCUUGCAACAGAGGAUUGAGCAUCA
B5: chr11:31958201:31958202:+_ENSMUSG00000020297_ENSMUST00000020537|mus_mus|FALSE|FALSE (ssRNA)
RNA: GGGAGUUCUACAGUCCGACGAUCCCAUGAGUUUGUGCAAAUCUUGCAAGCUCACCAUUGAGUGGUACUCUGUGCAUUCCUAGUUGAGAAAUGCCAACAUCACCUUCCUCUCCAAAUCAGCCUUGCCUGCCAUCGCUGUGCUUCCAACAGAGGAUUGAGCAUCA
B6: 32462045_32462714_1507_3pUTR_ENSMUSG00000027668_ENSMUST00000091257|mouse|control|control (ssRNA)
RNA: GGGAGUUCUACAGUCCGACGAUCACUCUUAUACACUUUCAGUACACUGGGGGUAGGAUGAAACUCAGAACAAAACUCAUCAACCAAAACAGAUAGUCGACAAAUUUCAUCUGUCAUUGCACAAGAAACCUUGUUUGCCACCUCCAACAGAGGAUUGAGCAUCA
B7: 7395510_7396407_2237_ncRNA_ENSMUSG00000031153_ENSMUST00000132456|mouse|control|control (ssRNA)
RNA: GGGAGUUCUACAGUCCGACGAUCAUGUUCUGCAGCUUCUUGUUCAUUUCUCGAAGGUUCUCAUCGCCUGGCUUCACUAGGUCUCUCAGGACACUGCCCAGCCCACUUCGGUCUGUGUGGCCUGCUGCCACAGACACAUCAAUCCAACAGAGGAUUGAGCAUCA
B8: chr9:14812383:14812384:-_ENSMUSG00000031934_ENSMUST00000164273|mus_mus|mus_mus_mus_hu_True|28_28 (ssRNA)
RNA: GGGAGUUCUACAGUCCGACGAUCAUAGCCCAGGUAGAUACACGCUAACAGUAUAAUGAUGAGUGUCAGCAGGCGGCAGCUAAUGUACUUGAUGAUUAAAUUAUUAGAGUUCUUUUUUGUCUUCAAGUACUGCUCCACAAUUGGCAACAGAGGAUUGAGCAUCA
B9: chr13:51246309:51246310:+_ENSMUSG00000021395_ENSMUST00000095797|mus_hu|FALSE|FALSE (ssRNA)
RNA: GGGAGUUCUACAGUCCGACGAUCCCCACAGUGAAGCACGAGGGACAGAGCGACUGCAGCUGUGGACAGAAAACUGAGGUACUGUGUUUACAUGGUGAGUGGUCGUUACCAUCCAACAGCACAAGGCACAAAAAAUGGGCAUCACAACAGAGGAUUGAGCAUCA
B10: chr11:54532911:54532912:-_ENSMUSG00000052298_ENSMUST00000064104|mus_hu|FALSE|FALSE (ssRNA)
RNA: GGGAGUUCUACAGUCCGACGAUCGGGUCGGCAGUGAAAAGAAAAAUGUUUAAAAUAGAAAAAAAAAACUGCAAAAUGGUGUUAGCAUUCACAAAAAAGAUCAUGCGAAGAUCAGAUCCAUACUGAUUAAACAUUGAAAAUUCACAACAGAGGAUUGAGCAUCA
B11: chr5:144471560:144471561:-_ENSMUSG00000051306_ENSMUST00000053287|mus_hu|FALSE|FALSE (ssRNA)
RNA: GGGAGUUCUACAGUCCGACGAUCGAGACUCCAGUAUCAGUGAAGACAAGAGACGCUGUAUCAAAAAGUGUUGUGUAAUAGAAACAUACUGUCGGCUUUACAAAUCAUGUCUGGGUUAUACAUUCAUAAUGUAAAUACUCAUCACAACAGAGGAUUGAGCAUCA
B12: chr7:140404665:140404666:+_ENSG00000090266_ENST00000247866|hu_hu|hu_hu_hu_mus_False|18_38 (ssRNA)
RNA: GGGAGUUCUACAGUCCGACGAUCUGCUCCUACUCGUCCAGAGAGUUUACAGUGUCAGUCCUCGUCAUCAGGAGGGAUUCCCAGUUCUUCAUCUGUCCACUGGGAAGGAUCUGGAUACGGAAAGUGACCCAGCACAGCAUCCGACAACAGAGGAUUGAGCAUCA
B13: chr6:89793807:89793808:+_ENSG00000146278_ENST00000336032|hu_mus|FALSE|FALSE (ssRNA)
RNA: GGGAGUUCUACAGUCCGACGAUCACUUCCCAUCCAGUGACUCGGAGGCUUUGGGAGGACACUAGGGGAAGGUGGGUCACUGAACUUUGCUCCGGCGUAAUUUUCCUUUUGGCUCACUUCUGUUAGAAAUGCUGAUUUCUUCAACAACAGAGGAUUGAGCAUCA
B14: chr9:104153060:104153061:-_ENSG00000136897_ENST00000374865|hu_mus|FALSE|FALSE (ssRNA)
RNA: GGGAGUUCUACAGUCCGACGAUCAUGAGAUUCCAAGCGACUCUGGAGAUCACUGGGCGGUGUGUAUGCUCGGCUUCGUAAGGGUGGACACACCAAAACAGGUUCUUUUUUCACUUCUUCCACUGUCUCUGCCACAACUGGCUCCAACAGAGGAUUGAGCAUCA

Binding signal data for 14 molecules are collected here from publication PMC12136788.

The full ranking holds about 24,000 sequences; the median of “enrichment r” is about 0.99, and the highest 2% start at about 3.7. The list comes from a sample in which the highest values are over-represented; it also holds similar and randomly drawn sequences.

In the assay the target is T1, UNK ZnF1-3. Kind of assay: nsRBNS (natural sequence RNA bind-n-seq); RBNS binding buffer (assumed for nsRBNS): 25 mM Tris pH 7.5, 150 mM KCl, 3 mM MgCl2, 0.01% Triton X-100, 500 ug/ml BSA, 20 U/ml SUPERase-In, 4 C; UNK is unkempt and MSI1 is Musashi-1; names of the RNAs are library labels; protein concentration not given here; high values mean tight binding.
In turn, B1 yielded a binding signal of 0.465 enrichment R.

For the molecule B2, the binding signal is 0.484 enrichment R.

B3 returned a binding signal of 1.48 enrichment R.

As to B4, the binding signal came to 0.4 enrichment R.

With B5, the binding signal is 0.67 enrichment R.

For B6, the binding signal worked out at 1.52 enrichment R.

The molecule B7 showed a binding signal of 0.526 enrichment R.

In turn, B8 gave a binding signal of 1.74 enrichment R.

In the case of B9, the binding signal stood at 1.39 enrichment R.

In turn, B10 yielded a binding signal of 4.5 enrichment R.

B11 gave a binding signal of 1.01 enrichment R.

For the molecule B12, the binding signal was 1.45 enrichment R.

In the case of B13, the binding signal was 0.744 enrichment R.

Molecule B14 yielded a binding signal of 0.821 enrichment R.
